Screening results from PubChem.
Sampled rows, rich in hits. Any-hit rate of the full collection: about 0.84%.
LRH-1 inv ag: inverse agonists of human LRH-1 (NR5A2); O00482; HEK293T StAR-luciferase reporter, LRH-1 transfected, 24 h; inhibition, % at 3.6 µM; hit rate 0.13% among 360,000; AID 602396;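 active = inhibition above the mean inhibition of all tested compounds plus 3 SD, cut at about 73% in these data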;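 note: 0% = DMSO wells and 100% = reporter-only cells lacking LRH-1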
NR2F2 inh: NR2F2 (human) inhibition, primary screen; hit rate 0.7% among 370,000; HEK293T NGFI-A luciferase reporter, luminescence; inhibition, % at 8.6 µM; P24468;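 active = inhibition above a per-plate cutoff, mean inhibition of test wells between control levels plus 3 SD, cut at about 38% in these data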;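 note: cells cotransfected with COUP-TFII expression vector driving the NGFI-A reporter; 0% = median of COUP-TF2 test wells and 100% = reporter-only cells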
SRC1 inh: human NCOA1 inhibition | Q15788 | HEK293 GAL4-SRC1 luciferase reporter, luminescence | inhibition, % at 3.6 µM | hit rate 0.12% among 360,000;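 active = inhibition above the campaign mean plus 3 SD, with each screening campaign given its own cutoff, cut at about 60% in these data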;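 note: 0% = DMSO treated cells and 100% = gossypol at 36 µM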
NCOA3 inh: inhibitors of human steroid receptor coactivator 3 (SRC3). inhibition, % at 3.6 µM. Q9Y6Q9. hit rate 0.17% among 360,000. HEK293 GAL4-SRC3 luciferase reporter, luminescence;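 active = inhibition above a per-campaign cutoff, the mean of all compounds plus 3 SD, cut at about 60% in these data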;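 note: 0% = DMSO-treated cells and 100% = gossypol-treated cells at 36 µM; higher means less SRC3-driven luciferase light from the GAL4 reporter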
SRC2 inh: inhibits human steroid receptor coactivator 2. inhibition, % at 9 µM. Q15596. HEK293 GAL4-SRC2 luciferase reporter, luminescence. hit rate 0.17% among 370,000;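 active = inhibition above the mean inhibition of all tested compounds plus 3 SD, set per campaign, cut at about 52% in these data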;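 note: 0% = DMSO treated cells and 100% = cells given Gossypol at 36 µM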
Target sequence (Q15596 whole entry, looked up, the tested form may be a part): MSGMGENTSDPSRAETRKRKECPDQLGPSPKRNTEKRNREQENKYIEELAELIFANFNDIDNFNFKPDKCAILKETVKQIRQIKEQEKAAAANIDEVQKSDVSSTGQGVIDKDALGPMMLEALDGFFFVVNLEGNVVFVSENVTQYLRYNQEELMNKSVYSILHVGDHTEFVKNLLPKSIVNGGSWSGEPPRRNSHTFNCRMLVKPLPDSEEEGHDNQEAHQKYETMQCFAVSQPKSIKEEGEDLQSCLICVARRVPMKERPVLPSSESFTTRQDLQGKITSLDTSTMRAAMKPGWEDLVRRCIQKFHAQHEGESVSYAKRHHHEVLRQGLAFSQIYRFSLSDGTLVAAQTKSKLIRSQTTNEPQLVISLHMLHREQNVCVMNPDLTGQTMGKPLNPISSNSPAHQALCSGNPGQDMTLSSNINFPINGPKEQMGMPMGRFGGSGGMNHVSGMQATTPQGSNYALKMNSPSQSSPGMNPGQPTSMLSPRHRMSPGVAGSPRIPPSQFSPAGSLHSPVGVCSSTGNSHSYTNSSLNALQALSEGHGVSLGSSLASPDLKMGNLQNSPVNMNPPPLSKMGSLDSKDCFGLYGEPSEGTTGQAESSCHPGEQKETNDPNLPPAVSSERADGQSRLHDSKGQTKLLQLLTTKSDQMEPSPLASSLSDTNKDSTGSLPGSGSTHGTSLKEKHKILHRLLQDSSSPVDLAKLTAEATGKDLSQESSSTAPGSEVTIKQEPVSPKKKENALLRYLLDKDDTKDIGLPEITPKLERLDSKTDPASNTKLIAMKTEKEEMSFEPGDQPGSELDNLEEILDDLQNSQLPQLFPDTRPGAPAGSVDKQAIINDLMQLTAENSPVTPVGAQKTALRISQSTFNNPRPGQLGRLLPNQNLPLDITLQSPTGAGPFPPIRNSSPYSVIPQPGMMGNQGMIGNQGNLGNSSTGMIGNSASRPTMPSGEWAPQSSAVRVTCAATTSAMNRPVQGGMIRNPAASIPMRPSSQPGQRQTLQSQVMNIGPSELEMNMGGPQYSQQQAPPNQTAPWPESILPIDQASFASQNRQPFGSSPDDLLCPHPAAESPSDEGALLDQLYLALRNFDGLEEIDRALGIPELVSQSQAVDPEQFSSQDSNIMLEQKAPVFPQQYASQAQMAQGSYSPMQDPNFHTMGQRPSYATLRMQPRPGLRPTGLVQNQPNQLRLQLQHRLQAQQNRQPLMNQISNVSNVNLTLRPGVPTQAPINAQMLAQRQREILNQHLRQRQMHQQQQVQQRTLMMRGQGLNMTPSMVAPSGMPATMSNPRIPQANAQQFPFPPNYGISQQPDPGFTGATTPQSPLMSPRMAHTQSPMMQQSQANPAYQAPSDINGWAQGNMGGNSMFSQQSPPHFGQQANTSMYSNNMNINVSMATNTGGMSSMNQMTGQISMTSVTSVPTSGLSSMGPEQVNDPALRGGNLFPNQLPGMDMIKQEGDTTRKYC
Gal4-VP16 ctr: inhibits VP16 reporter, flagging COUP-TFII antagonist hits | shares compounds with NR2F2 inh | HEK293 Gal4-VP16 luciferase reporter, luminescence | inhibition, % at 8.5 µM | hit rate 25% among 2,500 | AID 687007; in the data active = inhibition above about 13%
NR2F2 inh conf: confirmation of human COUP-TFII (NR2F2) inhibitors | shares compounds with NR2F2 inh | HEK293 NGFI-A luciferase reporter, luminescence | inhibition, % at 8.5 µM | hit rate 45% among 2,500;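 active = mean inhibition over three repeats above a set limit taken from the earlier primary screen, cut at about 38% in these data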;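 note: 100% = cells given the luciferase reporter alone without the COUP-TF2 vector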
Starred values were filed as active, the others as inactive; . = no result given.

SMILES	LRH-1 inv ag	NR2F2 inh	SRC1 inh	NCOA3 inh	SRC2 inh	Gal4-VP16 ctr	NR2F2 inh conf
CCN(c1ccccc1)S(=O)(=O)c1ccc(C(=O)Nc2cccc(NC(C)=O)c2)cc1	-8	7	-14	15	1	.	.
O=C(NC1CCCCN(Cc2cccc(F)c2)C1=O)c1ccc2ccccc2c1 (centres undefined)	.	-19	.	.	-26	.	.
COc1ccc(CCNC(=O)Cn2nc(-c3ccccc3)ccc2=O)cc1	.	-15	.	.	18	.	.
O=C(CCN1CCOCC1)c1ccc(N2CCCCC2)cc1	32	60*	11	24	63*	39*	40*
Cc1ccc(-c2noc(CCC(=O)NCC3CCCO3)n2)cc1 (centres undefined)	2	1	-6	5	24	.	.
COc1ccc(-n2c(-c3ccccc3)nnc2-c2ccc(Cl)cc2)cc1	5	-1	-1	-15	-31	.	.
Cc1ccc2[nH]c3c(N4CCN(Cc5ccccc5)CC4)ncnc3c2c1	-2	31	-56	7	19	.	.
CN(Cc1ccccc1F)C(=O)C1CCCN(c2ncccn2)C1 (centres undefined)	.	10	.	.	-19	.	.
O=C(CN1C(=O)S/C(=C\c2ccccc2)C1=O)NNC(=O)c1ccccc1O	6	6	-13	-3	11	.	.
CC(=O)CC[C@@H]1CC[C@]2(CCCN(C(=O)C3CCCCC3)C2)O1	.	2	.	.	-2	.	.
Cc1ccc(NC(=O)c2cc(S(=O)(=O)NCCC3=CCCCC3)ccc2F)cc1	38	61*	21	22	31	3	33
CCCc1cn(-c2ccc3c(c2)[C@@]2(CC(=O)N(C)C2c2ccccc2)C(=O)N3CC(C)C)nn1 (some centres undefined)	.	-3	.	.	18	.	.
Cc1cc(N)n(Cc2ccc(Cl)cc2)n1	-2	4	1	13	-4	.	.
CC1CCc2nc(NC(=O)CSc3nc4ccccc4o3)sc2C1 (centres undefined)	47	43*	29	48	20	31*	68*
CC(C)(C)c1ccc(-c2nnc3n2N=C(c2ccc4ccccc4c2)CS3)cc1	.	-5	.	.	5	.	.
Cc1ccc2oc(-c3cccc(NC(=S)NC(=O)c4cccs4)c3)nc2c1	-19	-28	-24	-25	-29	.	.
CCCCn1c(CN(C)Cc2ccccc2)nc2c1c(=O)n(C)c(=O)n2C	25	40*	2	31	-3	-2	23
CCN1/C(=C/c2ccc3cc(C)cc(C)c3[n+]2CC)Sc2cc(C)ccc21	67	66*	24	44	-47	23*	69*
CC1CCN(c2ncnc3ccccc23)CC1	19	45*	-8	10	5	-1	17
S=C1Nc2ccccc2CS1	1	-2	3	6	-1	.	.
O=C(Cc1ccc(Cl)cc1Cl)Nc1ccncc1	58	50*	8	20	18	-2	37
NC(=O)[C@H]1CC2(CC(c3cccc(NC(=O)COc4ccc(Cl)cc4)c3)=NO2)CN1C(=O)Cc1ccc([N+](=O)[O-])cc1 (some centres undefined)	42	74*	28	27	11	-6	66*
COC(=O)c1cc(-c2cccc3ccccc23)c(=O)n2c1CCC2	.	-9	.	.	-15	.	.
CCOCCCNC(=S)N1CCN(c2nc(-c3ccc(F)cc3)cs2)CC1	5	59*	14	3	23	-6	42*
Cc1cc(N2CCN(Cc3ccccc3)CC2)n2nc(C)nc2n1	.	-4	.	.	-38	.	.
NC1=C(Cl)C(=O)c2ccc(S(N)(=O)=O)cc2C1=O	95*	85*	90*	90*	80*	92*	97*
O=C(COC(=O)c1ccc[nH]c1=O)Nc1ccc(N2CCCCC2)cc1	48	86*	51	50	87*	77*	71*
